Laboratory results published in PubChem BioAssay (NCATS).
Results filed as inconclusive are left out. Entries that show only a call come without a potency. The source made the active and inactive calls. Unless noted, calls come from the whole dose curve; as a rule, active = well fitted curve in the direction sought with a large enough effect; inconclusive = small, poorly fitted or top-dose-only effect, or another doubt; inactive = no such curve, though single readings can be large; an effect the other way counts as inactive or inconclusive. Residues, ends and D or L forms follow the SMILES beside them. *: point of attachment. Cbz = O=C(OCc1ccccc1)*

How the values were obtained:
[1] = Nrf2 qHTS screen for inhibitors: Validation (AID 493153; active = well fitted inhibition curve with a large enough effect in the main read-out, with a control signal flat, not every such curve was filed as active; note: potency is the fitted concentration of half-maximal effect); conditions: Potency: luciferase luminescence; viability change: measured here: cytotoxicity max response
Method in brief: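 Dose-response validation uses reporter A549 cells with firefly luciferase under an antioxidant response element. Compounds stay on cells 18-24 h at 37°C, and luminescence indicates Nrf2-driven transcription.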

[2] = Validation screen for small molecules that induce DNA re-replication in SW480 colon adenocarcinoma cells (AID 504364); note: potency is the fitted concentration of half-maximal effect
Method in brief: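 Cells are treated 48 hr with test compound, stained 40 min with Hoechst at 37 C, and scanned for nuclear fluorescence; compounds inducing re-replication increase nuclei with elevated intensity.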

[3] = target: Peptidyl-prolyl cis-trans isomerase NIMA-interacting 1 (Homo sapiens) (UniProt Q13526); assay: qHTS Validation Assay to Find Inhibitors of Pin1 (AID 504536; active = well fitted inhibition curve with a large enough effect in the polarisation, with a control signal flat, not every such curve was filed as active; the % refers to the polarisation)
Method in brief: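 Fluorescence polarization competition: compounds (titration) displace HiFluor-488-labeled Pin1-1b peptide from Pin1 (0.3 uM final) in pH 7.5 HEPES buffer with DTT, 10 min at room temperature; %Activity normalized to no-enzyme wells, curves fitted.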

[4] = target: Phosphoglycerate kinase, glycosomal (Trypanosoma brucei brucei) (UniProt P07378); assay: qHTS Validation Assay to Find Inhibitors of Phosphoglycerate Kinase (AID 504547)
Method in brief: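 Inhibition of the enzyme is judged by a Kinase-Glo Plus luminescent signal following a one-hour incubation at room temperature. Because 1,3-BPG is unstable, it is made in situ by GAPDH at 100nM final; no-PGK wells define the baseline.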

[5] = target: phosphoglycerate mutase (Leishmania major) (UniProt Q4Q090); assay: qHTS Validation Assay to Find Inhibitors of Phosphoglycerate Mutase (AID 504548); conditions: Potency: inhibition qHTS; note: series mostly up to about 58 µM
Method in brief: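 Lm PGAM at 1.25 nM final with substrate in 100 mM TEA pH 7.6, 5 mM MgCl2, 0.01% Tween-20; 45 min at room temperature. Kinase-GloPlus added, 10 min, end-point luminescence read.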

[6] = qHTS for Inhibitors of ATXN expression: Validation of Cytotoxic Assay (AID 588349);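 note: cells exposed to compound for 72 hr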
Method in brief: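 HEK293, compound dose series, 72 hr / 37 degrees C; viability via CellTiter Glo (intracellular ATP).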

[7] = qHTS for Inhibitors of ATXN expression: Validation (AID 588378); note: nearly all actives have a fitted effect of over 75% in size; note: potency is the fitted concentration of half-maximal effect
Method in brief: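 HEK293 cells carrying ATXN2-firefly luciferase reporter, treated with compound 24 h at 37 °C. Viability read first by CellTiter-Fluor (405/525 nm), then reporter expression by Bright-Glo luminescence; controls were a known ATXN2 expression inhibitor and a luciferase inhibitor.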

[8] = target: Galactokinase (Homo sapiens) (UniProt P51570); assay: qHTS Validation Assay for Inhibitors of Human Galactokinase (GALK) (AID 493189)
Method in brief: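 GALK (5 nM) with 35 uM ATP and 100 uM galactose in HEPES pH 8.0 with MgCl2, NaCl, DTT and BSA. Reaction ran 1 h at room temperature. Residual ATP read by Kinase-Glo Plus luminescence.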

[9] = target: Ubiquitin carboxyl-terminal hydrolase 1 (Homo sapiens) (UniProt O94782); assay: Inhibitors of USP1/UAF1: Pilot qHTS (AID 504865); note: nearly all actives have a fitted effect of over 35% in size; note: potency is the fitted concentration of half-maximal effect
Method in brief: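 USP1/UAF1 complex at 1 nM preincubated 15 min at room temperature with compound, then Ub-Rho substrate added at 150 nM final. Fluorescence (480/540 nm) read kinetically in 50 mM HEPES pH 7.8, 0.5 mM EDTA, 1 mM TCEP, 0.1 mg/ml BSA, 0.01% Tween-20.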

[10] = target: DNA dC->dU-editing enzyme APOBEC-3G (Homo sapiens) (UniProt Q9HC16); assay: qHTS for inhibitors of Vif-A3G interactions: Validation (AID 588379)
Method in brief: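 HeLa cells stably expressing Vif and A3G-eYFP, 700 cells/well, incubated overnight at 37 deg C, then exposed to compound overnight at 37 deg C. Inhibition of Vif-mediated degradation read as increased yellow fluorescence (Ex 488/Em 500-530) by laser-scanning cytometry.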

[11] = qHTS for Inhibitors of Cell Surface uPA Generation: Validation Assay (AID 493164);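 note: RAW 264.7 macrophage cells exposed to compound for 18 h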
Method in brief: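 RAW 264.7, 4000 cells/well, o/n plating; cpd 7-pt 1:5 dilution 2.45 nM–38.3 uM final; 18 h, 37 C/5% CO2; ATP-Lite, 5 s luminescence exposure.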

Chain of Galactokinase (Homo sapiens) (P51570 whole entry, looked up): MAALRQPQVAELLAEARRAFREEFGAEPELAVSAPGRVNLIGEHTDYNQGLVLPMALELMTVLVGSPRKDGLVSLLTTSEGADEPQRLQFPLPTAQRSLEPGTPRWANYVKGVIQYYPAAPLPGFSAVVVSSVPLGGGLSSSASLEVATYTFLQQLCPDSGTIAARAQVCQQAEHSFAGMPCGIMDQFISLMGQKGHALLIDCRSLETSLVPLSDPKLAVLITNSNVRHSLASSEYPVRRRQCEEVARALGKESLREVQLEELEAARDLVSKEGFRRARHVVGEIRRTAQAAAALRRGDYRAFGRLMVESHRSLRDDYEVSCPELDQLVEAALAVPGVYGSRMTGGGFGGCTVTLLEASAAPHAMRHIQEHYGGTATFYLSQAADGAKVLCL
Chain of Peptidyl-prolyl cis-trans isomerase NIMA-interacting 1 (Homo sapiens) (Q13526 whole entry, looked up): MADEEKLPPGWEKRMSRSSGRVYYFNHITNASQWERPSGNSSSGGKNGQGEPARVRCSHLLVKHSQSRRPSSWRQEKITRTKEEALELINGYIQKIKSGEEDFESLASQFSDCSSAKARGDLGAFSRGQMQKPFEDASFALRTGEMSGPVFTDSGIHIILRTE
Chain of DNA dC->dU-editing enzyme APOBEC-3G (Homo sapiens) (Q9HC16 whole entry, looked up): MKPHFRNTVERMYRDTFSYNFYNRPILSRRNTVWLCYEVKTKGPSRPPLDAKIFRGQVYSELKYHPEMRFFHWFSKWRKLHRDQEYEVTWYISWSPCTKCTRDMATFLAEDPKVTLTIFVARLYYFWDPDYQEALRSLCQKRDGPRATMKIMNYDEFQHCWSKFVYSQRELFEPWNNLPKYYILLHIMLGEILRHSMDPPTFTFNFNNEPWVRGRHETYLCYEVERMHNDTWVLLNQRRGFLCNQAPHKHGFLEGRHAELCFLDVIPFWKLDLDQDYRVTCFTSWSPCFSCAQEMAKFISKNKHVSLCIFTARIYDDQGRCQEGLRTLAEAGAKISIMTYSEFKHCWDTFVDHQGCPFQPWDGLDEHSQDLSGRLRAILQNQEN
Chain of Phosphoglycerate kinase, glycosomal (Trypanosoma brucei brucei) (P07378 whole entry, looked up): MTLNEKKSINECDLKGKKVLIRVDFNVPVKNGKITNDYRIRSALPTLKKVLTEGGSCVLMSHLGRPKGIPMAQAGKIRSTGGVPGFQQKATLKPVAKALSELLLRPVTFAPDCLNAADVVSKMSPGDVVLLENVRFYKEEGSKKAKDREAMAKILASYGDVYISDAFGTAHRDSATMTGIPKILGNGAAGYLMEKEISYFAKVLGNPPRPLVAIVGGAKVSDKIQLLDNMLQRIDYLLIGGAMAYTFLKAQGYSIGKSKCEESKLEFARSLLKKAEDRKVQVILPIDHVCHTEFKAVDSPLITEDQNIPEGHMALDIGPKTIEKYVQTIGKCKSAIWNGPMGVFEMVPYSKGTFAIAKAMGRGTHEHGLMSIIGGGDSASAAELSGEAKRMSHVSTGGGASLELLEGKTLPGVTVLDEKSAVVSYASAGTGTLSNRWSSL
Chain of Ubiquitin carboxyl-terminal hydrolase 1 (Homo sapiens) (O94782 whole entry, looked up): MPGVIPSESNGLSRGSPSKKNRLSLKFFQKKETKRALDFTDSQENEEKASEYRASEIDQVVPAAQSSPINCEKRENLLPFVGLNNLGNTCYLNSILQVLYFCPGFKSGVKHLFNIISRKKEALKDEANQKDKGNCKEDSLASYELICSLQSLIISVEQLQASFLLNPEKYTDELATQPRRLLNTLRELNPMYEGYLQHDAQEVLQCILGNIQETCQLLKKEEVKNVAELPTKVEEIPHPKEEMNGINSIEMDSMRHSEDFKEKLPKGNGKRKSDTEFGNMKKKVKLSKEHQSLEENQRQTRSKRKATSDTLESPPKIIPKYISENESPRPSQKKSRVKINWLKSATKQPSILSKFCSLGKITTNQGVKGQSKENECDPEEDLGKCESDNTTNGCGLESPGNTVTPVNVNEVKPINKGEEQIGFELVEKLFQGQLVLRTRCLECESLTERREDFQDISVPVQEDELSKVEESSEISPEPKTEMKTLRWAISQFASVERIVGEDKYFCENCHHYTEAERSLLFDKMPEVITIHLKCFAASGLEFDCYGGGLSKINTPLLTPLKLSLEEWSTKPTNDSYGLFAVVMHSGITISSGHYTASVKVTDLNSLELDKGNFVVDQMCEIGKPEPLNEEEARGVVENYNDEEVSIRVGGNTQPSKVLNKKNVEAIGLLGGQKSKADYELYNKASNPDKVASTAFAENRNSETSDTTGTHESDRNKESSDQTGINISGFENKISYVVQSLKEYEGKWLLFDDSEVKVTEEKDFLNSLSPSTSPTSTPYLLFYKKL
Chain of phosphoglycerate mutase (Leishmania major) (Q4Q090 1-553): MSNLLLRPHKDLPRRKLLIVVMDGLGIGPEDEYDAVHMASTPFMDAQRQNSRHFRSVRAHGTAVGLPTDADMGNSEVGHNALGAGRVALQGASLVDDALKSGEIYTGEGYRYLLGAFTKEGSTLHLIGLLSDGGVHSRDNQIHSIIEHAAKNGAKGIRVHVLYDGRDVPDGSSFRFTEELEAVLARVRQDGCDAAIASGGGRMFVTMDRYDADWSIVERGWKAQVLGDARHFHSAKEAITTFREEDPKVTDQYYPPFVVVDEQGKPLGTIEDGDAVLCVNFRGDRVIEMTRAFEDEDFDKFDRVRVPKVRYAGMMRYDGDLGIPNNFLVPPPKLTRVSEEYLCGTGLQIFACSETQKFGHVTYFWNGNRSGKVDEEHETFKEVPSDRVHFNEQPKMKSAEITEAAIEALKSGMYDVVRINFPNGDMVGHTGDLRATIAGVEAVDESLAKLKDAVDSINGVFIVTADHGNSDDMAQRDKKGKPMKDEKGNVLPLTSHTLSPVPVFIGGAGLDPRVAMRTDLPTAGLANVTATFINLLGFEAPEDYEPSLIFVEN

SMILES	Potency [1]	viability change [1] [%]	Potency [2]	Potency [3]	Potency [4]	Potency [5]	Potency [6]	Potency [7]	Potency [8]	Potency [9]	Potency [10]	outcome [11]
CCCOC(=O)c1c(-c2ccccc2)nc(CC)c(C(=O)SCC)c1CCC	inactive	-5.09	inactive	inactive	inactive	inactive	inactive	inactive	–	–	–	–
CNC(=O)c1cc2c(cn1)[nH]c1ccccc12	inactive	-3.36	inactive	inactive	inactive	inactive	–	inactive	inactive	inactive	inactive	–
Cn1cc(C(F)(F)F)nc1-c1ccc(OCC(O)CNCCOc2ccc(O)c(C(N)=O)c2)cc1 (configuration not stated)	inactive	6.58	inactive	inactive	inactive	inactive	–	–	inactive	inactive	–	–
CC(C)[C@H](NC(=O)OCc1ccccc1)C(=O)N[C@H](C=O)Cc1ccccc1 (Cbz-Val-Phe-aldehyde)	inactive	13.7	inactive	inactive	inactive	inactive	–	inactive	inactive	inactive	–	–
O=C(O)c1cc2cc(F)ccc2[nH]1	inactive	4.46	inactive	inactive	inactive	inactive	inactive	inactive	–	inactive	–	–
O=C(N[C@@H](Cc1ccccc1)C(=O)CCl)OCc1ccccc1	14.6 µM (active)	-11.4	inactive	inactive	–	inactive	–	3.98 µM (active)	inactive	28.2 µM (active)	–	–
CSc1nc(N)c2ncn([C@@H]3O[C@H](COP(=O)(O)OP(=O)(O)O)C(O)[C@H]3O)c2n1 (some centres not stated)	inactive	0.858	–	–	–	inactive	inactive	inactive	–	inactive	–	inactive
Nc1ncnc2c1ncn2C1CCCO1 (configuration not stated)	inactive	12.1	inactive	inactive	inactive	inactive	inactive	inactive	inactive	inactive	–	–
NCCC1CCCC(CCN)N1 (configuration not stated)	–	–	inactive	inactive	inactive	inactive	inactive	inactive	inactive	inactive	–	inactive
c1ccc2nc(C3=NCCN3)ccc2c1	–	–	inactive	inactive	inactive	inactive	inactive	–	inactive	inactive	inactive	inactive
CC#CCOC(=O)c1c(C)nc2sc3c(c2c1N)CCC(O)C3 (configuration not stated)	–	–	inactive	inactive	inactive	inactive	inactive	inactive	inactive	inactive	–	inactive
C=C1C[C@@]23CC[C@H]4[C@@](C)(CCC[C@@]4(C)C(=O)OC4OC(CO)C(O)C(O)C4O)[C@@H]2CC[C@]1(OC1OC(CO)C(O)C(O)C1OC1OC(CO)C(O)C(O)C1O)C3 (some centres not stated)	inactive	-3.06	–	inactive	inactive	inactive	–	inactive	–	inactive	–	–
Cn1c(=O)[nH]c2ncn(C)c2c1=O	–	–	inactive	inactive	inactive	inactive	inactive	–	inactive	inactive	–	inactive
CC(C)C[C@H](NC(=O)[C@H](O)[C@H](N)Cc1ccccc1)C(=O)O	–	–	inactive	inactive	inactive	inactive	inactive	inactive	inactive	inactive	–	inactive
CCC1(O)CC2CN(CCc3c([nH]c4ccccc34)[C@@](C(=O)OC)(c3cc4c(cc3OC)N(C)C3[C@]45CCN4CC=C[C@@](CC)([C@@H](OC(C)=O)[C@]3(O)C(=O)OC)[C@H]45)C2)C1 (some centres not stated)	–	–	0.0206 µM (active)	inactive	–	inactive	–	–	inactive	inactive	–	inactive
O=C1NC(=O)c2cc(Nc3ccccc3)c(Nc3ccccc3)cc21	–	–	inactive	inactive	inactive	inactive	inactive	–	inactive	–	–	inactive
COc1cc(CC(=O)O)ccc1O	–	–	inactive	inactive	inactive	–	inactive	inactive	inactive	inactive	–	inactive
O=[N+]([O-])c1cccc2cn[nH]c12	–	–	inactive	inactive	–	inactive	inactive	inactive	inactive	inactive	inactive	inactive
COc1ccc2c(c1)c(CC(=O)O)c(C)n2Cc1ccc(Cl)cc1	–	–	inactive	inactive	inactive	inactive	inactive	inactive	inactive	inactive	–	inactive
Cn1ccnc1	–	–	inactive	inactive	inactive	inactive	inactive	–	inactive	inactive	–	inactive
